# About 21,000 targets were measured; listed, in parts, are those with the largest changes and a random draw of the rest.
# Compound: Cc1cc(ccc1-c1ccccc1)C(=O)N1CCCN(CC1)C(=O)CCl [compound 10]
# Experiment: probe-labelled cysteine peptide fold change vs DMSO (competition) (log2 fold change); higher = less target engagement (more negative = stronger competition)
# Conditions: THP-1, incubation time: 4 h
# 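Further: competitive profiling in live THP-1 cells: cysteine peptides tagged with an iodoacetamide desthiobiotin (IA-DTB) probe, intensity after compound treatment relative to DMSO-treated cells.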
Target,probe-labelled cysteine peptide fold change (10 µM),probe-labelled cysteine peptide fold change (50 µM)
RASSF5_Q8WWW0_225_NCLGMK (UniProt Q8WWW0),-0.275,-0.844
RANGAP1_P46060_169_ILAAALTECHRK (UniProt P46060),-0.159,-0.379
PRXL2A_Q9BRX8_88_RPGCFLCR (UniProt Q9BRX8),-2.04,-2.18
R3HCC1_Q9Y3T6_5_ALLCLDGVFLSSAENDFVHR (UniProt Q9Y3T6+R3HCC1),0.242,0.0812
PRKDC_P78527_1335_CTVVVR (UniProt P78527),0.00715,0.101
PRKCSH_P14314_39_GVSLTNHHFYDESKPFTCLDGSATIPFDQVNDDYCDCK (UniProt P14314),-0.151,-1.07
PTPRC_P08575_610_SCNLDEQQELVERDDEK (UniProt P08575),-0.427,-1.12
PRMT5_O14744_622_KVWYEWAVTAPVCSAIHNPTGR (UniProt O14744),-0.0156,0.0576
RHOC_P08134_20_TCLLIVFSK<|>RHOA_P61586_20_TCLLIVFSK<|>RHOB_P62745_20_TCLLIVFSK (UniProt P62745+P61586+P08134),-0.323,-0.507
RDH13_Q8NBN7_30_DYVTGGACPSK (UniProt Q8NBN7),-0.162,-0.083
PRPF8_Q6P2Q9_2116_KFICISDLR (UniProt Q6P2Q9),0.0139,0.129
PXN_P49023_523_ECFTPFVNGSFFEHDGQPYCEVHYHER (UniProt P49023),0.032,0.12
RAI14_Q9P0K7_139_TALHYAAAQGCLQAVQILCEHK (UniProt Q9P0K7),0.0635,-0.0217
PSME4_Q14997_637_CCPEESLK (UniProt Q14997),-0.0784,-0.446
QARS_P47897_665_GPSGCVESLEVTCR (UniProt P47897),-0.11,0.446
PSME1_Q06323_101_KKGEDEDKGPPCGPVNCNEK (UniProt Q06323),-0.428,-1.54
PREX1_Q8TCU6_836_LSLCEDSPMVTLTVDNVHLEHGVVYEYVSTAGVR (UniProt Q8TCU6),-0.0714,0.185
RBM4B_Q9BQ04_107_FEEYGPVIECDIVK<|>RBM4_Q9BWF3_107_FEEYGPVIECDIVK (UniProt Q9BWF3+Q9BQ04),0.566,0.744
RGPD3_A6NKT7_537_SWWDAVCTLIHR<|>RGPD8_O14715_537_SWWDAVCTLIHR<|>RGPD1_P0DJD0_528_SWWDAVCTLIHR<|>RGPD2_P0DJD1_536_SWWDAVCTLIHR<|>RANBP2_P49792_536_SWWDAVCTLIHR<|>RGPD4_Q7Z3J3_537_SWWDAVCTLIHR<|>RGPD6_Q99666_537_SWWDAVCTLIHR (UniProt Q7Z3J3+P49792+P0DJD1+Q99666+P0DJD0+O14715+A6NKT7),-0.451,-0.14
PRPF6_O94906_837_KCEHDPHVLLAVAK (UniProt O94906),-0.315,0.18
PRKDC_P78527_2342_KNILEESLCELVAK (UniProt P78527),-0.182,-0.0562
RABGAP1L_Q5R372_665_NNFEDLHCK (UniProt Q5R372),0.206,0.197
RBM28_Q9NW13_97_NENSECPK (UniProt Q9NW13),-0.0194,0.16
RFC3_P40938_32_NLVQCGDFPHLLVYGPSGAGKK (UniProt P40938),-0.11,-0.186
RACGAP1_Q9H0H5_419_VDDIHAICSLLK (UniProt Q9H0H5),0.00786,0.00467
RAB29_O14966_127_CDLSPWAVSR (UniProt O14966),-0.0495,0.0455

Target,probe-labelled cysteine peptide fold change (10 µM),probe-labelled cysteine peptide fold change (50 µM)
PRKCI_P41743_137_LYCANGHTFQAK (UniProt P41743),-0.00179,0.0748
PSMC3_P17980_240_ACAAQTK (UniProt P17980),-0.0208,-0.0025
PRR14L_Q5THK1_1483_DTESCTSPCLLGAPR (UniProt Q5THK1),-0.528,-1.12
RANBP2_P49792_2982_VCANHVITK (UniProt P49792),0.0357,0.111
RNF114_Q9Y508_64_KPVCGVCR (UniProt Q9Y508),0.0642,-0.0371
RGS10_O43665_66_EFSEENVLFWLACEDFK (UniProt O43665),0.332,0.101
RET_P07949_987_LMLQCWK (UniProt P07949),0.0807,0.122
QDPR_P09417_161_GAVHQLCQSLAGK (UniProt P09417),0.0328,0.165
RGMB_Q6NW40_226_ITIIFKAHHECTDQK (UniProt Q6NW40),-0.0752,-1.11
RABEPK_Q7Z6M1_36_VGHSCSYLPPVGNAK (UniProt Q7Z6M1),-0.218,-0.0672
PYCR1_P32322_262_SLLINAVEASCIR (UniProt P32322),0.0279,0.0718
RCCD1_A6NED2_139_LPLLPCAR (UniProt A6NED2),-1.01,-1.9
PUM1_Q14671_980_CIECVQPQSLQFIIDAFK (UniProt Q14671),0.213,-0.0133
RHOG_P84095_18_TCLLICYTTNAFPK (UniProt P84095),-0.108,0.0979
RFC3_P40938_32_NLVQCGDFPHLLVYGPSGAGK (UniProt P40938),-0.122,0.124
RGPD3_A6NKT7_349_GEAGQNLLEMMACDR<|>RGPD1_P0DJD0_340_GEAGQNLLEMMACDR<|>RGPD2_P0DJD1_348_GEAGQNLLEMMACDR<|>RANBP2_P49792_348_GEAGQNLLEMMACDR<|>RGPD4_Q7Z3J3_349_GEAGQNLLEMMACDR (UniProt Q7Z3J3+P49792+P0DJD1+P0DJD0+A6NKT7),-0.0339,0.0903
RIF1_Q5UIP0_2450_LSCMANSVIK (UniProt Q5UIP0),-0.0942,-0.14
RAD54L2_Q9Y4B4_1143_MAASGSQGPSCESTSNGR (UniProt Q9Y4B4),-0.204,-0.485
PSMB3_P49720_19_NCVAIAADRR (UniProt P49720),0.0313,0.234
PRPF4_O43172_441_RCVYTIPAHQNLVTGVK (UniProt O43172),-0.0522,-0.2
RANBP9_Q96S59_707_QPPLALAMGQATQCLGLMAR (UniProt Q96S59),0.193,0.216
RMND5A_Q9H871_328+336_CWYHSIFACPILR (UniProt Q9H871),-0.0698,-0.177
RANBP2_P49792_1749_CIACQCPSK (UniProt P49792),0.0505,0.0953
QSOX1_O00391_110_AWRPALYLAALDCAEETNSAVCR (UniProt O00391),-0.147,-0.174
RBBP5_Q15291_100_LVSASTDNIVSQWDVLSGDCDQR (UniProt Q15291),0.121,0.0651
RECQL4_O94761_814_DGQPAHCHLFLQPQGEDLR (UniProt O94761),-0.0251,-0.0847

Target,probe-labelled cysteine peptide fold change (10 µM),probe-labelled cysteine peptide fold change (50 µM)
PTPN11_Q06124_318_CNNSKPK (UniProt Q06124),-0.31,-1.11
RCSD1_Q6JBY9_181_RSQSDCGELGDFR (UniProt Q6JBY9),-0.852,-1.19
PRKD2_Q9BZL6_169_CDGCGLNYHK (UniProt Q9BZL6),-0.0725,0.00149
QRSL1_Q9H0R6_278_LCIGIPK (UniProt Q9H0R6),0.155,0.0481
PRMT3_O60678_67_LFTSAEETFSHCK (UniProt O60678),0.049,0.0747
PSMD11_O00231_202_TTANAIYCPPK (UniProt O00231),0.077,0.248
RGS14_O43566_183_ECLLAEAEGR (UniProt O43566),-0.0353,0.16
PSMC1_P62191_58_LPLVTPHTQCR (UniProt P62191),-0.0192,0.104
PRPF19_Q9UMS4_5+16_SLICSISNEVPEHPCVSPVSNHVYER (UniProt Q9UMS4),0.0585,0.103
PTER_Q96BW5_196_VLQATAHAQAQLGCPVIIHPGR (UniProt Q96BW5),0.2,0.329
PXN_P49023_387_TWHPEHFVCTHCQEEIGSR (UniProt P49023),-0.0992,-0.106
PUS7_Q96PZ0_319_CLMNFK (UniProt Q96PZ0),-0.0229,-0.239
PRR14L_Q5THK1_1503_AQDPSSAGCDQIHGAFAK (UniProt Q5THK1),-0.388,-1.59
PXN_P49023_505_ECFTPFVNGSFFEHDGQPYCEVHYHER (UniProt P49023),0.192,0.386
RHOC_P08134_16_KLVIVGDGACGK<|>RHOA_P61586_16_KLVIVGDGACGK (UniProt P61586+P08134),-0.0365,-0.193
PRKCD_Q05655_127_VLMSVQYFLEDVDCK (UniProt Q05655),-0.226,-0.31
RB1CC1_Q8TDY2_603_VPLLCDFEPLHQHVLALHNLVK (UniProt Q8TDY2),-0.156,-1.09
RNF126_Q9BV68_13+16_YFCHCCSVEIVPR (UniProt Q9BV68),-0.268,-1.16
PRKCD_Q05655_261+264_CEDCGMNVHHK (UniProt Q05655),-0.702,-1.69
PSMB8_P28062_7_ALLDVCGAPR (UniProt P28062),-0.068,-0.273
PRMT9_Q6P2P2_290_GESANCEK (UniProt Q6P2P2),-0.112,-0.0837
PRPS1_P60891_41_KFSNQETCVEIGESVR (UniProt P60891),0.0818,0.329
PSME4_Q14997_718_QGYTLSCNLLHHLLR (UniProt Q14997),0.366,0.173
PSMA7_O14818_91_ARVECQSHR (UniProt O14818),-0.0556,0.107
RAD50_Q92878_133_CAEIDREMISSLGVSK (UniProt Q92878),-0.195,-0.429

# — the supplement of paper PMC12067093, “Discovery and optimisation of a covalent ligand for TRIM25 and its application to targeted protein ubiquitination” (Chemical Science, 2025)
